Source: PubChem
GLP1R inv ag: qHTS of GLP-1 Receptor Inverse Agonists (Inhibition Mode). Glucagon-like peptide 1 receptor (Homo sapiens), P43220. HEK293 GLP-1R CRE-luciferase, luminescence, 24 h; GLP-1R form is constitutively active. Potency, µM (series often up to 38.3 µM), usual class: inhibitors. hit rate 1.6% among 410,000. AID 624417, 2012; note: nearly all actives have a fitted effect of over 55% in size
Target sequence (P43220 whole entry, looked up): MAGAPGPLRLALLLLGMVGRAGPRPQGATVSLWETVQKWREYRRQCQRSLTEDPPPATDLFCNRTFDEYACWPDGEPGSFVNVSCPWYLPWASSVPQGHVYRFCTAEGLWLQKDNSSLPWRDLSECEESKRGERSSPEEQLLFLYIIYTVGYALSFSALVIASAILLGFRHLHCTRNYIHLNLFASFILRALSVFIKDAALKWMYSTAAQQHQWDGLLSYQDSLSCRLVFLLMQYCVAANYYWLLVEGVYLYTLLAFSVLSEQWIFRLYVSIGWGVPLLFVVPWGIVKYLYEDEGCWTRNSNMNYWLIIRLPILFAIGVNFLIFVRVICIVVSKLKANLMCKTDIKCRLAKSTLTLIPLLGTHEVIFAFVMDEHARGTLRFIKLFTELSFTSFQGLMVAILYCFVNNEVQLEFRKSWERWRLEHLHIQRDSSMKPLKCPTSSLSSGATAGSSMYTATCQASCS
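qHTS in 1536-well format: reporter HEK293 cells expressing constitutive GLP-1R activity in DMEM + 10% Nu serum, 24 hr with compounds at 37 deg C, luminescence read after 12 min with detection reagent.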
Integrin act MD: qHTS for Activators of Integrin-Mediated Alleviation for Muscular Dystrophy; Potency, µM (doses to about 38.3 µM), actives largely listed as activators; alpha7betagal myoblasts, beta-gal FDG fluorescence, 48 h; hit rate 0.064% among 350,000; note: nearly all actives have a fitted effect of over 60% in size
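alpha7betagal+/- myoblasts (passage 13, 250/well) treated 48 h at 37C with compounds at 1:260 dilution of DMSO stock. Lysed, then beta-galactosidase activity read as FDG fluorescence (ex 480/em 540) after 30 min, with pre-read for autofluorescence.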
GLP1R cytotox: qHTS of GLP-1 Receptor Inverse Agonists: Cytotox Screen. HEK293 cAMP-luciferase reporter cells, luminescence, 24 h. Potency, µM (doses to about 38.3 µM), actives largely listed as inhibitors. hit rate 0.13% among 410,000;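 note: loss of luciferase light is scored as toxicity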
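MLSMR compounds, 24 hr on cells at 37 deg C/5% CO2; luminescence after luciferase reagent (12 min RT). Inhibition counted as the undesired cytotoxic outcome.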
GLP-1R agonist: qHTS of GLP-1 Receptor Agonists. Potency, µM (doses to about 45.6 µM), usual class: activators. hit rate 0.007% among 380,000. HEK293 GLP-1R CRE-luciferase, luminescence, 4-6 h; cells express a hypersensitive GLP-1R form
BRCA1 expr up: qHTS Assay to Identify Small Molecule Activators of BRCA1 Expression. MCF7-BRCA1-FFLuc reporter, luminescence, 48 h; response scale: scaled: vehicle 0%, 10 µM genistein 100%. hit rate 1.1% among 380,000. AID 624202, 2012. Potency, µM (highest dose often 46.1 µM), hits mostly activators; note: nearly all actives have a fitted effect of over 80% in size
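Compounds are tested at multiple concentrations on MCF7 BRCA1-luciferase reporter cells seeded at 2000 per well; after 48 h, a single luminescence end-point is taken and curves fitted to the normalized data.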
Numbers stand for hits; i = inactive; ? = inconclusive; nt = no result given; [ ] = dose if it differs, or a comment. Compounds with a hit are over-represented: about 2.7% of the library has one in this group of screens. Calls come from the whole dose curve; as a rule, active = well fitted curve in the direction sought with a large enough effect; inconclusive = small, poorly fitted or top-dose-only effect, or another doubt; inactive = no such curve, though single readings can be large; an effect the other way counts as inactive or inconclusive.

SMILES	GLP1R inv ag	Integrin act MD	GLP1R cytotox	GLP-1R agonist	BRCA1 expr up
O=C(c1cc2ccccc2[nH]1)c1cc2cc(O)ccc2[nH]1	nt	nt	nt	nt	i
CNc1cc(CSc2ccc(Cl)cc2)nc(C)n1	i	i	i	i	5µM
COc1cc2c(NC3CCN(C)CC3)nc(N3CCCN(C)CC3)nc2cc1OCCCC(C)C	nt	nt	nt	nt	i
Cc1cc(OC(C)C(=O)N(Cc2ccco2)Cc2ccco2)cc(C)c1Cl (configuration not stated)	10µM	nt	i	nt	nt
COc1ccc(C(=O)N/C(=C/c2cccnc2)C(=O)N2CCN(C)CC2)cc1OC	i	4.5µM	i	i	i
CC(=O)N/N=C\c1cccc(OC/C=C/c2ccccc2)c1	3.5µM	i	i	i	i
O=C(Nc1cccc(F)c1)c1ccc(-c2ccccc2)s1	i	nt	i	nt	nt
Cc1ccc(NC(=O)CSc2nnc(-c3ccc([N+](=O)[O-])cc3)o2)c(C)c1	i	nt	i	nt	nt
COC(=O)Cn1c(C)nc2c(sc3nc(C)cc(C)c32)c1=O	i	i	i	i	6.31µM
COc1cccc(-c2nnc(SCC(=O)N3CC(C)CC(C)C3)o2)c1 (configuration not stated)	11µM	i	i	i	i
CCN(CC)c1ccc2cc(S(=O)(=O)c3ccc(Cl)cc3)c(=O)oc2c1	10µM	i	i	i	i
Cc1ccc(-n2ncc(C(=O)NCc3cccs3)c2C2CCN(C(=O)OC(C)(C)C)CC2)cc1C	?	nt	i	nt	nt
COC(=O)C1=C(N)Oc2cc(N(C)C)ccc2C1c1ccccc1OC (configuration not stated)	6.3µM	i	i	i	i
CC[C@@H]1OC(=O)C[C@H](O)[C@@H](C)[C@@H](O[C@H]2O[C@@H](C)[C@H](O[C@@H]3C[C@](C)(O)[C@H](O)[C@@H](C)O3)[C@@H](N(C)C)[C@@H]2O)[C@@H](C=O)C[C@@H](C)C(=O)/C=C/C(C)=C[C@@H]1CO[C@H]1O[C@@H](C)[C@H](O)[C@H](OC)[C@@H]1OC	nt	nt	nt	i	nt
O=C(NC1CC(=O)N(c2ccc(F)cc2)C1)c1ccc(S(=O)(=O)N2CCCCC2)cc1 (configuration not stated)	i	nt	i	nt	nt
CCOc1ccc(NC(=O)CCc2c(C)nn(-c3ccc(N4CCCCC4)nn3)c2C)cc1	?	i	i	i	11µM
CCOC(=O)c1c(C)c(-c2ccccc2)n(CC(=O)NC2CCCCC2)c1C	i	nt	?	i	i
COc1cc2c(cc1NC(=O)Nc1ccc(C)cc1)oc1ccccc12	1.8µM	i	i	i	i
C/C(Cc1ccccc1)=N\NC(=O)c1ccccn1	i	i	i	i	2.2µM
CC(C)(C)Cc1c(-c2ccc(Cl)cc2)nc2ccc(Br)cn12	10µM	i	?	i	i
COc1ccc(N=C(c2ccccc2)c2c(C)[nH]n(-c3ccccc3)c2=O)c(OC)c1	7.9µM	i	i	i	i
Cc1cncn1CCc1nc2c3ccccc3nc(SCC(=O)Nc3cccc(Cl)c3)n2n1	?	i	?	i	i
C[N+](C)(C)CCOP(=O)(O)OP(=O)([O-])OCC1OC(n2ccc(N)nc2=O)[C@H](O)[C@@H]1O (some centres not stated)	nt	nt	nt	i	nt
COCCNc1ccc(-c2nc(-c3ccncc3)no2)cc1[N+](=O)[O-]	i	nt	i	nt	nt
N=C1S/C(=C\c2ccco2)C(=O)N1c1nccs1	1µM	i	i	i	i
SMILES	GLP1R inv ag	Integrin act MD	GLP1R cytotox	GLP-1R agonist	BRCA1 expr up
O=C(NNC(=O)c1cccs1)c1ccc(Br)cc1	i	i	i	i	12.6µM
Cc1cccc2sc(NC(=O)C3CSC4(C)CCC(=O)N34)nc12 (configuration not stated)	7.1µM	i	i	i	i
Cc1ccc(C)c(NC(=O)CCN2C(=O)c3ccccc3Sc3ncccc32)c1	i	nt	i	nt	nt
CCC(NC(=O)C1(C)CC1(Br)Br)c1ccc(C)cc1 (configuration not stated)	?	i	i	i	i
COc1ccc(-c2nnc(SCC(=O)N3CCOCC3)o2)cc1	i	i	i	i	?
Cc1ccc2oc(=O)c3cnn(CC(=O)Nc4cccc(C(F)(F)F)c4)c3c2c1	i	nt	i	nt	nt
CCOC(=O)c1sc2nc(CC(=O)OC)nc(N3CCN(c4ccc(OC)cc4)CC3)c2c1C	3.98µM	i	i	i	i
Cc1ccc(-c2nnc(Nc3ccc(O)cc3)c3ccccc23)cc1S(=O)(=O)N1CCCCC1	i	nt	i	nt	nt
COc1ccc(S(=O)(=O)N2CCCCCC2)cc1C(=O)NCc1ccc(C)cc1	10µM	?	i	i	i
C/C(=N\NC(=O)C(c1ccccc1)c1ccccc1)c1ccc(O)cc1	i	i	i	i	i
Cc1cc2c(cc1S(=O)(=O)Nc1cccc(Cl)c1C)OCCN2C	10µM	nt	i	nt	nt
O=[N+]([O-])c1ccc(N/N=C/c2ccccc2)c(F)c1	?	i	i	i	8.9µM
O=S(=O)(c1ccc(Oc2ccc3c(c2)OCO3)c(S(=O)(=O)N2CCOCC2)c1)N1CCOCC1	nt	nt	nt	nt	i
COc1ccc(OCCSc2ncccn2)cc1	i	i[7.66 µM]	i	i	?
O=C(N/N=C/c1ccc(O)cc1)c1cc(C23CC4CC(CC(C4)C2)C3)[nH]n1	1.4µM	i	i	i	i
Cc1cc(C(=O)COC(=O)c2ccc(Cl)c(S(N)(=O)=O)c2)c(C)n1CC1CCCO1 (configuration not stated)	?	?	i	i	11µM
Cc1ccc(SC[C@H](Cc2ccccc2)N2CC[C@@H](C)CCC2=O)cc1	10µM	i	i	i	i
O=C(c1ccccc1)N(Cc1nc2ccccc2c(=O)[nH]1)C1CCCCC1	?	i	i	i	i
Cc1ccc2nc(-c3ccc(NC(=O)C4CCCO4)cc3)[nH]c2c1 (configuration not stated)	7.9µM	i	i	i	?
CS(=O)(=O)c1ccc(NC(=O)COc2ccccc2C(=O)Nc2ccccc2)cc1	nt	nt	nt	nt	i
CO/N=C(/C(=O)N[C@@H]1C(=O)N2C(C(=O)O)=CCS[C@H]12)c1csc(N)n1	nt	nt	nt	i	nt
O=C(CSC1=Nc2ccccc2N=C(c2ccc(F)cc2)C1)NCc1ccccc1	i	nt	i	i	i
CCCNC(=O)C1CCC(Cn2c(=O)c3sccc3n(CC(=O)N3CCCC(C)C3)c2=O)CC1 (configuration not stated)	i	nt	i	nt	nt
Nc1nc(-c2ccc(NC(=O)c3ccco3)cc2)cs1	7.9µM	i	i	i	i
CCN1CCC(N(Cc2cccc(OC)c2)C(=O)Nc2ccc(C)cc2Cl)CC1	?	nt	i	nt	nt
Cn1nnnc1SCCCNCc1cccc(OCc2ccccc2)c1	?	nt	i	nt	nt
COc1cccc(N/C(SCc2ccccc2F)=C(/C#N)C(=O)NCc2cccs2)c1	5µM	i	i	i	i
CC(C)(C)C(c1nc2ccccc2[nH]1)n1c(-c2ccsc2)nc2ccccc21 (configuration not stated)	10µM	nt	?	nt	nt
